AmpC inh no detg = blocks E. coli AmpC beta-lactamase in detergent-free assay; AmpC nitrocefin hydrolysis, absorbance 480 nm, 0.0001% Triton; 0.52% of 330,000 active; Potency, µM (highest dose often 57.1 µM), inactives show top-dose activity change, negative = inhibition, hits mostly inhibitors; P00811;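 further: potency means the concentration at half of the fitted maximal effect; plate controls were no compound for no effect and no enzyme for full effect; nearly all actives have a fitted effect of over 20% in size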
Target sequence (P00811 whole entry, looked up): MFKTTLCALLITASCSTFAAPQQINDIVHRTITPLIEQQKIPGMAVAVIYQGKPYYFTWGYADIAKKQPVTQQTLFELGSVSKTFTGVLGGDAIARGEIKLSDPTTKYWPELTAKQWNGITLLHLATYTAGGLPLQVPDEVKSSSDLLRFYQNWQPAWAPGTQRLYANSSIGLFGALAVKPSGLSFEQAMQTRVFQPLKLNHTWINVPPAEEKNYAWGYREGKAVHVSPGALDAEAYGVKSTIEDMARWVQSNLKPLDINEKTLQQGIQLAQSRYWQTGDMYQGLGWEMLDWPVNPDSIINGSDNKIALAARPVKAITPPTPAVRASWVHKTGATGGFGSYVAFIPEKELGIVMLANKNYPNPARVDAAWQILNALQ
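20 mM phosphate pH 7.0 + 0.01% (detergent screen) or 0.0001% Triton X-100; 5.3 nM AmpC reagent; cpd preinc 15 min RT; nitrocefin (800 uM stock) to start; A480 q20 s × 4 min; Activity was normalised to no-enzyme and no-compound control wells.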
Cycloheximide cs = counter-screen hit for Shiga toxin inhibitors, cycloheximide | cell reporter, cycloheximide protein synthesis inhibition counterscreen | max response, % | 12% of 300,000 active | AID 2314; in the data active means max response mostly above about 13%, no sharp cut-off; inactive means mostly below about 14%; further: read at 38.3 µM for the half of the compounds with a filed dose; 0% is about no effect
AMA1 RON2 block = inhibitors of Plasmodium falciparum AMA1-RON2 interaction | AlphaScreen AMA1-biotinylated RON2 peptide binding | Potency, µM (top dose mostly 58.2 µM), inactives show top-dose activity change, negative = inhibition, usual class: inhibitors | 0.2% of 360,000 active;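 further: potency means the concentration at half of the fitted maximal effect; 0% = vehicle wells and -100% = peptide control; nearly all actives have a fitted effect of over 45% in size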
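AMA1 (3D7) with his tag at 25 nM final met compounds first, then biotinylated RON2 peptide at 25 nM; detection used donor plus acceptor beads, 10 µg/mL apiece, read by AlphaScreen after 30 min at room temperature.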
Shiga inhibitor = Shiga toxin inhibition | Vero cells, Shiga toxin protein synthesis inhibition reporter | inhibition, % at 38.7 µM | 9.2% of 290,000 active; in the data active means inhibition mostly above about 28%, no sharp cut-off; inactive means mostly below about 43%; further: 0% is about no effect
AmpC inh detg = inhibitors of E. coli AmpC beta-lactamase with detergent | P00811 | AmpC hydrolysis of nitrocefin, absorbance 480 nm, 0.01% Triton | Potency, µM (series often up to 114 µM), for inactives: top-dose activity change, negative = inhibition, usual class: inhibitors | 0.041% of 370,000 active | AID 485294;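 further: potency means the concentration at half of the fitted maximal effect; 0% = no-compound wells and -100% = no-enzyme wells; nearly all actives have a fitted effect of over 25% in size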
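20 mM phosphate pH 7.0 + 0.01% (detergent screen) or 0.0001% Triton X-100; 5.3 nM AmpC reagent; cpd preinc 15 min RT; nitrocefin (800 uM stock) to start; A480 q20 s × 4 min; Activity was normalised to no-enzyme and no-compound control wells.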
SARS PLP yeast = blocks SARS-CoV papain-like protease in a yeast assay. AID 485353. 0.19% of 330,000 active. S. cerevisiae expressing SARS-CoV PLpro, growth rescue. Potency, µM (highest dose often 32.9 µM), without a hit: at the highest dose activity, positive = growth rescue, most hits filed as activators; calls by dose curve; further: potency means the concentration at half of the fitted maximal effect; 0% is about no effect; nearly all actives have a fitted effect of over 55% in size
An asterisk follows results filed as active; u = inconclusive; x = no result given; [ ] = dose if it differs, or a comment. This excerpt belongs to a sample that is enriched for hits. Unless noted, the call rests on the fitted dose curve; in most records, active means well fitted curve in the direction sought with a large enough effect; inconclusive means small, poorly fitted or top-dose-only effect, or another doubt; inactive means no such curve, though single readings can be large; an effect the other way counts as inactive or inconclusive.

SMILES	AmpC inh no detg	Cycloheximide cs	AMA1 RON2 block	Shiga inhibitor	AmpC inh detg	SARS PLP yeast
CC1CCCC/C1=N\NC(=S)NCCc1ccccc1 (centres undefined)	-22.0%	44.1*	65.6%	97.6*	-3.5%	3.1%
Cc1ccc2c(Cl)c(C(=O)Nc3ccc4c(c3)OCO4)sc2c1	-14.6%	19.2*	12.7%	90.5*	-5.6%	3.7%
Cc1ccc(C2=NN(C(=O)c3ccco3)C(O)(C(F)(F)F)C2)cc1 (centres undefined)	-23.6%	13.7*	66.0%	37.1*	4.7%	-3.4%
O=[N+]([O-])c1cccc(/C=C2\CCC(/C=N/Nc3ccc4ccccc4n3)=C2N2CCOCC2)c1	-23.3%	16.6*	-3.3%	-3.2	-19.1%	-1.2%
CCCCOC(=O)n1c(=S)oc2cc(Cl)ccc21	-27.3%	23.6*	-6.1%	100.6*	-5.0%	-14.9%
CC(C)n1cnc2cc(NCc3nc4ccccc4n3C)ccc21	-9.9%	72.7*	27.9%	81.8*	u	6.1%
COc1ccc(-c2nc(NC(=O)CSc3nnc(C)s3)ns2)cc1	-14.7%	33.9*	4.2%	33.0*	3.3%	3.4%
Cc1ccc2nc(SCC(=O)Nc3ccc4c(c3)OCO4)nc(=O)n2c1	5.8%	x	5.5%	x	-10.6%	-14.4%
O=C(N/N=C/c1ccc(O)cc1)c1csc2c1CCCC2	-38.5%	46.9*	4.9%	57.1*	-6.4%	-6.0%
N/C(=N\OC(=O)COc1ccc(Cl)cc1)c1ccc(Cl)cc1	-21.2%	1.5	6.9%	10.7	u	16.0%
Cc1oc2cc3c(C(=O)N4CCCCC4)c(C)oc3cc2c1C(=O)N1CCCCC1	0.4%	53.4*	2.9%	72.9	u	6.0%
O=C(CSc1nnc(-c2cccs2)n1Cc1ccco1)Nc1ccc2c(c1)OCO2	-24.2%	25.6	-7.8%	-21.0	-7.8%	1.5%
COCc1nnc(NC(=O)C2CC(=O)N(C3CCCC3)C2)s1 (centres undefined)	59.5%	-5.1	1.8%	-11.2	-6.7%	-1.5%
O=C(NNc1cccc(Cl)n1)Nc1ccccc1F	-16.9%	11.8	-0.1%	27.7	-9.3%	-0.6%
O=S1(=O)CC(N2CCN(CC3CC3)CC2)CN1C1CCCC1 (centres undefined)	x	x	4.2%	x	x	x
COc1ccccc1C(=O)Nc1ccc2nc(SCCOc3ccccc3C)sc2c1	x	x	x	x	9.5%	x
O=C(/C=C/c1cccc([N+](=O)[O-])c1)NCC1CCCO1 (centres undefined)	u	6.4	-18.3%	2.2	-1.1%	2.7%
O=C(CCn1nc(-c2ccc(Cl)cc2)ccc1=O)N1CCC2(CC1)OCCO2	46.9%	3.8	6.2%	9.3	-7.9%	-3.1%
CCCc1ccc(OCc2nc(-c3ccc(NC(=O)c4cccs4)cc3)no2)cc1	-24.0%	80.3*	-2.8%	176.2*	-4.8%	-7.5%
CCCCCCCCCCNC(=O)CCn1[nH]c(=O)c2ccccc2c1=O	x	x	0.4%	x	x	x
Cc1ccc(-n2cc(C(=O)c3ccc(F)cc3)nn2)cc1Cl	-17.3%	36.5*	-2.0%	74.9*	-2.5%	-0.2%
COc1ccccc1N1CCN(C(=O)/C=C/c2ccccc2)CC1	37.5%	15.0	-9.5%	19.1	u	-12.1%
CCOC(=O)c1cnc2cc(-c3ccc(Cl)cc3)nn2c1N	-20.2%	27.5*	4.5%	35.4	4.1%	3.2%
O=C1/C(=C\c2ccco2)SC(=S)N1c1ccccc1	-15.4%	6.9	-7.3%	38.8	-13.8%	-5.8%
CCCCC(=O)NC(c1ccccc1Cl)c1ccc2cccnc2c1O (centres undefined)	-39.0%	-1.9	133.6%	6.5	-12.1%	u
SMILES	AmpC inh no detg	Cycloheximide cs	AMA1 RON2 block	Shiga inhibitor	AmpC inh detg	SARS PLP yeast
Cc1c(Br)c([N+](=O)[O-])nn1CC(=O)Nc1sc2c(c1C(=O)OC(C)C)CCCC2	-2.1%	43.9	-5.2%	122.5*	2.6%	10.0%
CC/C(=N\NC(=O)c1cccnc1)c1ccc2c(c1)OCCO2	-22.2%	6.5	11.8%	14.0	-7.9%	0.5%
O=S(=O)(NN1CCOCC1)c1ccc(Br)cc1	-14.9%	-3.2	3.1%	-8.8	3.5%	-2.6%
Cc1ccc(NC(=O)Cc2ccc(-c3ccccc3)cc2)nc1	-41.4%	-2.6	-3.7%	50.2	3.4%	-5.8%
COC(=O)CSc1nc(N)c2c3c(sc2n1)C(c1ccccc1)SC(c1ccccc1)C3 (centres undefined)	-23.3%	9.5	1.6%	10.3	u	8.1%
Cn1c2ccccc2c(=O)c2ccc(C#Cc3ccc(N)cc3)cc21	-29.1%	25.6*	24.2%	20.4	-9.4%	-29.5%
Fc1ccc(C2CCCN2Cc2nc(Cc3ccccc3)no2)cc1 (centres undefined)	18.3%	-0.6	5.5%	-5.2	0.0%	0.0%
CCN(CC)S(=O)(=O)c1ccc(NC(=O)COC(=O)c2c[nH]c(=O)[nH]c2=O)cc1	-18.9%	-3.7	-5.8%	-3.3	-10.6%	28.0%
COc1cc(-c2nc(-c3ccc(NC(=O)c4ccc(Br)o4)cc3)no2)cc(OC)c1OC	-20.1%	36.3*	-19.8%	49.4	u	0.2%
COCCCNC(=O)C(=O)NC1CCCCC1C (centres undefined)	1.4%	2.0	-2.0%	-14.3	-0.5%	0.6%
CC(=O)Nc1ccc(C(=O)Nc2nnc(CCc3ccccc3)s2)cc1	-29.0%	-2.2	0.0%	-2.0	4.3%	-6.9%
Cc1cccc(-c2nnc3sc(-c4ccccc4C)nn23)c1	75.3%	11.2	9.4%	45.8*	-14.9%	-0.9%
O=C(OCCOc1ccccc1)c1n[nH]c2ccccc12	-34.5%	47.3*	3.9%	55.2*	11.7%	-1.6%
C(=N\Nc1nn[nH]n1)/c1ccccc1	-21.0%	-3.2	19.0%	-7.1	-7.5%	16.8%
COc1ccccc1Nc1nc(N)nc(CSC(=S)N2CCCCC2)n1	-26.6%	31.3*	-1.6%	59.2*	u	3.1%
CCOC(=O)C1=C(C)OC(N)=C(C(=O)OCC)[C@@]12C(=O)N(CC(N)=O)c1ccccc12	44.4%	9.4	3.1%	36.6	-11.6%	-0.8%
COc1ccc(/C=C2\SC(=O)N(CCNC(=O)Cn3cnnn3)C2=O)cc1	-6.2%	32.2*	-2.3%	156.9*	-11.1%	-12.8%
O=C(CSc1ccc2nnc(CCNC(=O)c3ccccc3)n2n1)Nc1ccc(F)cc1F	31.7%	1.5	2.1%	-21.1	1.2%	-3.3%
CCOC(=O)c1nc(C)n(-c2cc(OC)c(Cl)cc2Cl)n1	24.3%	46.1*	7.1%	41.1*	0.1%	1.8%
O=C(N/N=C/c1cccnc1)c1cccc(Cl)c1	-7.2%	27.6*	3.7%	33.0*	-7.9%	-3.2%
Cc1ccc2c(c1)c1cccc3c1n2CCN3CCC(N)=O	22.2%	34.2*	u	189.6*	3.6%	-7.1%
C/C(=N\NC(=O)COc1ccc(C(C)(C)C)cc1)c1cc2ccccc2o1	-22.8%	24.3*	16.0%	37.6*	-7.5%	-10.4%
O=C(NCc1ccc(F)cc1)C(=O)c1cn(CC(=O)N2CCCC2)c2ccccc12	78.8%	6.9	-7.8%	17.6	-14.4%	2.9%
COc1cccc2c1OC1(C)CC2NC(=O)N1 (centres undefined)	-17.5%	-3.4	6.7%	-4.9	u	8.0%

Bioassay records: PubChem, National Center for Advancing Translational Sciences (NCATS)
